These results are taken from PubChem BioAssay (NCI).

About 83,000 compounds went through this panel and 20% of them were active in at least one assay; those are over-represented in the sample as a whole.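 Growth was measured after 48 h exposure to one concentration of compound in 96-well plates. Values under 10 count as active.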 Unmarked numbers belong to inactive results. Calls of active or inactive are those of the source.

Some test systems named below: HCT-15 colon; HT29 colon; SNB-75 CNS; SNB-19 CNS; U251 CNS; PC-3 prostate; SK-MEL-5 melanoma; UACC-62 melanoma; LOX IMVI melanoma; SK-MEL-28 melanoma; SK-MEL-2 melanoma; EKVX NSCLC; SN12C renal; UO-31 renal; TK-10 renal; ACHN renal; CAKI-1 renal; A498 renal; CCRF-CEM leukemia; MOLT-4 leukemia.
Test in all cases: NCI-60 one-dose screen, 48 h (100 = growth as untreated, 0 = no growth, -100 = all killed)
What all share (details): 10 µM unless noted

For `OC1(c2ccc(Cl)c(C(F)(F)F)c2)CCN(CCCC(c2ccc(F)cc2)c2ccc(F)cc2)CC1`, the growth in the experiment on HCT-15 colon was -78.5% (active); in the experiment on HT29 colon, -88.1% (active); with SNB-75 CNS, -66.3% (active); in the experiment with SNB-19 CNS, 12.1%; with U251 CNS, -93.1% (active); in the experiment on PC-3 prostate, -65.5% (active). Also, the growth was -93.5% (active) in the experiment with SK-MEL-5 melanoma; -92.6% (active) with UACC-62 melanoma; -96.1% (active) in the experiment on LOX IMVI melanoma; -94.4% (active) in the experiment with SK-MEL-28 melanoma; -77.2% (active) in the experiment on SK-MEL-2 melanoma; -9.88% (active) in the experiment with EKVX NSCLC. In addition, the growth is -91.3% (active) in the experiment with SN12C renal; -65.7% (active) in the experiment on UO-31 renal; -50.7% (active) in the experiment with TK-10 renal; -86.8% (active) in the experiment on ACHN renal; -68.7% (active) in the experiment on CAKI-1 renal; -92.5% (active) with A498 renal. Besides, in the experiment with CCRF-CEM leukemia, the growth is -39% (active).
Regarding `Cc1ccc2nc3c(cc2c1)CSc1nnc(-c2ccc[nH]c2=S)n1N3`, the growth is 105% with HCT-15 colon; 108% in the experiment on HT29 colon; 91.4% in the experiment on SNB-75 CNS; 90.7% with SNB-19 CNS; 112% in the experiment with U251 CNS; 95.6% in the experiment on PC-3 prostate. The growth in the experiment with SK-MEL-5 melanoma is 96.4%; in the experiment on UACC-62 melanoma, 87%; in the experiment on LOX IMVI melanoma it was 96.6%; in the experiment with SK-MEL-28 melanoma it was 103%; with SK-MEL-2 melanoma it was 100%; in the experiment with EKVX NSCLC it was 102%. The growth in the experiment with SN12C renal is 92.8%; in the experiment with UO-31 renal, 64.3%; with TK-10 renal, 105%; in the experiment on ACHN renal it was 97.4%; with CAKI-1 renal it was 78.7%; in the experiment with A498 renal, 101%. For the same compound, the growth in the experiment with CCRF-CEM leukemia was 104%.
In the case of `O=C(CNCCO)Nc1ccc2ncnc(Nc3ccc(OCc4cccc(F)c4)c(Cl)c3)c2c1`, the growth in the experiment on HCT-15 colon was 87.9%; in the experiment with HT29 colon, 46.9%; in the experiment on SNB-75 CNS it was 88.2%; in the experiment on SNB-19 CNS, 82%; in the experiment on U251 CNS, 69.9%; with PC-3 prostate it was 84.4%. Besides, the growth is 89% with SK-MEL-5 melanoma; 104% with UACC-62 melanoma; 74.3% in the experiment with LOX IMVI melanoma; 91% in the experiment with SK-MEL-28 melanoma; 98.2% in the experiment on SK-MEL-2 melanoma; 42.6% in the experiment with EKVX NSCLC. Further, the growth in the experiment with SN12C renal was 51.6%; in the experiment on UO-31 renal it was 50.1%; in the experiment on TK-10 renal it was 56%; with ACHN renal, 38%; with CAKI-1 renal, 63.3%; with A498 renal, 69%. The results for the growth in the experiment with CCRF-CEM leukemia and in the experiment with MOLT-4 leukemia were 80.4% and 78.5%, respectively.
`CC1(C)CCCN1CCCN1c2ccccc2Sc2ccc(Cl)cc21`: the growth was 50.7% in the experiment with HCT-15 colon; 26.4% with HT29 colon; 91% in the experiment on SNB-75 CNS; 69.1% in the experiment on SNB-19 CNS; 58.3% with U251 CNS; 52.6% with PC-3 prostate. Further, the growth in the experiment with SK-MEL-5 melanoma was 2.18% (active); with UACC-62 melanoma it was 75.6%; in the experiment on LOX IMVI melanoma, 57.9%; in the experiment with SK-MEL-28 melanoma, 72%; with SK-MEL-2 melanoma, 117%; in the experiment with EKVX NSCLC it was 61.5%. In addition, the growth in the experiment on SN12C renal was 68.1%; in the experiment with UO-31 renal it was 42.3%; in the experiment on TK-10 renal, 84.6%; with ACHN renal, 61.8%; in the experiment with CAKI-1 renal, 60%; in the experiment with A498 renal it was 61.7%. The growth in the experiment on CCRF-CEM leukemia and in the experiment with MOLT-4 leukemia was 41.7% throughout.
Regarding `O=S(=O)(NCCNc1nccc(-c2c(-c3ccc(F)c(O)c3)nc3sccn23)n1)c1ccccc1`, the growth in the experiment with HCT-15 colon is 92.3%; with HT29 colon it was 64.6%; in the experiment with SNB-75 CNS, 137%; in the experiment with SNB-19 CNS it was 113%; with U251 CNS it was 98.8%; in the experiment with PC-3 prostate, 67.8%. Moreover, the growth in the experiment with SK-MEL-5 melanoma was 58.1%; in the experiment on UACC-62 melanoma, -0.791% (active); in the experiment with LOX IMVI melanoma, 27.7%; in the experiment on SK-MEL-28 melanoma, 16.8%; in the experiment on SK-MEL-2 melanoma, 12.7%; in the experiment on EKVX NSCLC, 101%. For the same compound, the growth in the experiment on SN12C renal is 64.1%; with UO-31 renal, 49.9%; with TK-10 renal, 138%; in the experiment with ACHN renal, 57.5%; in the experiment with CAKI-1 renal it was 54.6%; with A498 renal it was 109%. Besides, the growth in the experiment with CCRF-CEM leukemia is 37.2%.
As for `O=S(=O)(NCCNc1nccc(-c2c(-c3ccc(F)c(O)c3)nc3occn23)n1)c1ccccc1`, the growth in the experiment on HCT-15 colon is 76.6%; in the experiment on HT29 colon, 61.5%; with SNB-75 CNS, 71.9%; in the experiment on SNB-19 CNS it was 73.8%; in the experiment with U251 CNS it was 60.4%; in the experiment with PC-3 prostate, 55.8%. The growth with SK-MEL-5 melanoma is 22.8%; with UACC-62 melanoma, 6.23% (active); in the experiment with LOX IMVI melanoma, 33.7%; in the experiment on SK-MEL-28 melanoma it was 27.3%; in the experiment with SK-MEL-2 melanoma it was 17%; in the experiment with EKVX NSCLC it was 81.6%. Also, the growth is 48.8% in the experiment on SN12C renal; 35.2% with UO-31 renal; 121% with TK-10 renal; 33.9% in the experiment with ACHN renal; 44.1% with CAKI-1 renal; 103% in the experiment with A498 renal. The growth with CCRF-CEM leukemia was 38.5%; in the experiment on MOLT-4 leukemia, 47.8%.
As for `CN1CCN(C(=O)OCc2nc3c(N4CCOCC4)nc(-c4ccccc4)nc3n2C)CC1`, the growth with HCT-15 colon is -59.9% (active); in the experiment with HT29 colon, -29.1% (active); in the experiment with SNB-75 CNS it was -6.43% (active); in the experiment on SNB-19 CNS, 30.3%; with U251 CNS, -54.2% (active); in the experiment on PC-3 prostate, -62.3% (active). Moreover, the growth in the experiment on SK-MEL-5 melanoma is -96.7% (active); in the experiment on UACC-62 melanoma, -95.9% (active); in the experiment with LOX IMVI melanoma, -91.4% (active); with SK-MEL-28 melanoma, -95.5% (active); in the experiment on SK-MEL-2 melanoma, -59.9% (active); with EKVX NSCLC, -76.7% (active). Moreover, the growth is -86.8% (active) with SN12C renal; -100% (active) with UO-31 renal; -70.1% (active) in the experiment with TK-10 renal; -100% (active) in the experiment on ACHN renal; -93.5% (active) in the experiment on CAKI-1 renal; 3.05% (active) in the experiment with A498 renal. For the same compound, the growth in the experiment on CCRF-CEM leukemia was -6.94% (active); in the experiment on MOLT-4 leukemia it was -6.95% (active).
Turning to `c1ccc(-c2nnc(Nc3ccc4c(c3)OCCO4)o2)c(NCc2ccncc2)c1`, the growth was 6.86% (active) with HCT-15 colon; 0.34% (active) in the experiment on HT29 colon; 22.6% in the experiment on SNB-75 CNS; 28.4% in the experiment on SNB-19 CNS; 20.5% with U251 CNS; 29.7% in the experiment with PC-3 prostate. For the same compound, the growth was -50% (active) in the experiment on SK-MEL-5 melanoma; 20.7% in the experiment with UACC-62 melanoma; 23.6% in the experiment with LOX IMVI melanoma; 63.3% with SK-MEL-28 melanoma; 4.04% (active) in the experiment with SK-MEL-2 melanoma; 35.4% in the experiment on EKVX NSCLC. For the same compound, the growth was 27.5% with SN12C renal; 30.2% in the experiment with UO-31 renal; 50.9% with TK-10 renal; 23.4% with ACHN renal; 21.1% in the experiment with CAKI-1 renal; 10% with A498 renal. For the same compound, the growth with CCRF-CEM leukemia was 20.4%.
